# From PubChem BioAssay
# Records with an inconclusive call do not appear. Active and inactive are the calls of the source.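 The calls were made as follows, unless noted: active = differentiation response of at least 50%, scaled between solvent and reference control, from cells with both markers; inactive = the rest.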
# What was measured:
# [1] = rapamycin-like changes in RPL19A-GFP expression – cell-based, S. cerevisiae, multiplex flow cytometry, primary screen (AID 1862; in the data active = percent of DMSO control GFP below about 86%;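 also: lower values mimic rapamycin by blocking the RPL19A rise seen in DMSO cells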); settings: S. cerevisiae RPL19A-GFP strain, flow cytometry fluorescence, 3 h; at 10 µM; stronger effect = lower value
# [2] = TOR pathway GLN3 branch reporter MEP2-GFP changes – S. cerevisiae, multiplex flow cytometry, primary screen (AID 1867;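 active = GFP response, as percent of the DMSO control, above the screen-wide mean plus 3 SD, about 139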;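 also: median GFP channel fluorescence of barcode-gated MEP2-GFP cells measured by flow cytometry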); settings: S. cerevisiae MEP2-GFP strain, 3 h, at 10 µM, stronger effect = higher value, 100% means same as DMSO wells
# [3] = TOR pathway RTG branch CIT2 reporter changes – S. cerevisiae, GFP fusion, multiplex flow cytometry, primary screen (AID 1870;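 active = percent response above a set limit, the screen-wide mean plus 3 SD, cut at about 130% in these data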;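 also: barcoded CIT2-GFP strain pooled with four other GFP strains with rapamycin as positive control; median GFP fluorescence per well over plate mean of DMSO wells so 100% = DMSO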); settings: S. cerevisiae CIT2-GFP expression, 3 h, at 10 µM, stronger effect = higher value
# [4] = TOR pathway LAP4-GFP level changes – S. cerevisiae, multiplex flow cytometry, primary screen (AID 1873;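 active = GFP signal, as percent of the solvent control, above the screen mean plus 3 SD, about 149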); settings: S. cerevisiae LAP4-GFP expression, 3 h, at 10 µM, stronger effect = higher value
# [5] = yeast AGP1-GFP level changes, GLN3 branch – cell-based, multiplex flow cytometry, S. cerevisiae, primary screen (AID 1887;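 active = GFP signal above the screen-wide mean plus 3 SD, that is over about 124.5% of the solvent control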;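 also: AGP1-GFP fusion strain of S. cerevisiae within a five-strain barcoded multiplex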); settings: 3 h, at 10 µM, stronger effect = higher value
# [6] = reduced mouse 2C T cell binding to pMHC/ICAM-1 vesicles – MLPCN validation set, flow cytometry, LFA-1/ICAM-1 modulator project, pilot screen (AID 2523;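 active = response below a set limit, under 55% cells CD8-positive and vesicle-bound, and CD8 cells' 90th-percentile brightness under 279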;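 as to vesicle binding response: mean PE anti-B7-1 fluorescence of CD8+ cells relative to row control; 100% = QL9-loaded vesicles with DMSO vehicle in the same plate row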); settings: 2C mouse CD8+ T cells, at 7 µM, stronger effect = lower value; double positive events: measured here: CD8+/vesicle+ event percentage
# [7] = biological target: Integrin beta-1 (Homo sapiens) + Integrin alpha-4 (Homo sapiens) (UniProt P13612+P05556); assay: alpha4beta1 integrin LIBS antibody binding reduction – U937 cells, HUTS-21 mAb, flow cytometry, validation set, VLA-4 allosteric modulator project, pilot screen (AID 2674;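 active = inhibition above 50%, about 3 SD of the validation set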;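 also: antibody binding induced by the VLA-4 ligand LDV present at three times its Kd; 0% = LDV ligand with antibody and no compound and 100% = antibody without LDV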); settings: HUTS-21 LIBS mAb binding, at 6.7 µM, stronger effect = higher value, binding induced by LDV ligand
# Integrin beta-1 (Homo sapiens) + Integrin alpha-4 (Homo sapiens), sequence (P05556 whole entry, looked up): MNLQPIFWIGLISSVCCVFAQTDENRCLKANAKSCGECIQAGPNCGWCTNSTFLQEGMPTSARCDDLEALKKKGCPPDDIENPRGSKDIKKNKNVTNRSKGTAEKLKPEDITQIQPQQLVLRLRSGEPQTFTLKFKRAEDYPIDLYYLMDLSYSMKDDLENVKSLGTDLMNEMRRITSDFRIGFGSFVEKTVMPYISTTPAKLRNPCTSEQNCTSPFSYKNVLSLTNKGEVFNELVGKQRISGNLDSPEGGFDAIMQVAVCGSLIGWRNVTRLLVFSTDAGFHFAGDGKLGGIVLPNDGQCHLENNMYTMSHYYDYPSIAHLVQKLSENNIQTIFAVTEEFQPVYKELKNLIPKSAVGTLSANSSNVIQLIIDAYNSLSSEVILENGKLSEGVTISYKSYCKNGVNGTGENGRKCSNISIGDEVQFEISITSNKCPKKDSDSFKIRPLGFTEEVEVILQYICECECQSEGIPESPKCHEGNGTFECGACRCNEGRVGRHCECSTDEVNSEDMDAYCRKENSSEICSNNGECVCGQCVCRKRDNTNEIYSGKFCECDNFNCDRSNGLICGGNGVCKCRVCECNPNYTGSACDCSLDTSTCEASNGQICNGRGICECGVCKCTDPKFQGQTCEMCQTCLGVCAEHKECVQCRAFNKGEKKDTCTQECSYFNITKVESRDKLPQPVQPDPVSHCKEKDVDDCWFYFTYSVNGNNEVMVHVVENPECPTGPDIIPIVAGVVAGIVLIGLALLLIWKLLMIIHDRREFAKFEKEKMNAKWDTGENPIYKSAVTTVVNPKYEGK
# Integrin beta-1 (Homo sapiens) + Integrin alpha-4 (Homo sapiens), sequence (P13612 whole entry, looked up): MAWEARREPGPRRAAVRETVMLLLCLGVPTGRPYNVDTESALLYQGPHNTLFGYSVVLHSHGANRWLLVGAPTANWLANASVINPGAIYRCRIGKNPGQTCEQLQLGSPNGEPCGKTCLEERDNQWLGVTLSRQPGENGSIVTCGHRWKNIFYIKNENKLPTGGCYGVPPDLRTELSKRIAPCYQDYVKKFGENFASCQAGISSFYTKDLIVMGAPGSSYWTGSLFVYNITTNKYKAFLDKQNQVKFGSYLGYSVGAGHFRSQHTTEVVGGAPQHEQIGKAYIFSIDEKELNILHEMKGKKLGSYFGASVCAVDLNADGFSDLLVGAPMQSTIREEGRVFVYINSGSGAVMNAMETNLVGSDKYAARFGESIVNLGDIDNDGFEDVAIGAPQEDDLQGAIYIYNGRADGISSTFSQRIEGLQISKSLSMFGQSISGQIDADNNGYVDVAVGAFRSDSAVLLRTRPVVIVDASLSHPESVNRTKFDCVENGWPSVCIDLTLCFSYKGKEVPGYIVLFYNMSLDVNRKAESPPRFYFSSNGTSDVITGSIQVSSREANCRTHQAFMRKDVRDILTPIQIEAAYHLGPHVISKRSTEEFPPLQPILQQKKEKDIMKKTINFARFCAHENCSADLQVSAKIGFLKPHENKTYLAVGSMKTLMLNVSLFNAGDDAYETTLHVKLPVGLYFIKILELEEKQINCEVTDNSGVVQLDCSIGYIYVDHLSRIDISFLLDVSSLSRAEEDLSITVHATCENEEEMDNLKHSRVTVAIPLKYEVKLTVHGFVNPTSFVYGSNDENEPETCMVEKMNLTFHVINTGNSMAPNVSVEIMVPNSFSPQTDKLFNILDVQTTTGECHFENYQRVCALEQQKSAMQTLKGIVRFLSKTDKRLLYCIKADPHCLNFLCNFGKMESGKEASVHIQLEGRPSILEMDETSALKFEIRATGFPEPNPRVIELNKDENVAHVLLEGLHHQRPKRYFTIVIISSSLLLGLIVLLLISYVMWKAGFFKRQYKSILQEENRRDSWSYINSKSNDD
# [8] = calorie-restriction mimetic ROS inhibitors, yeast – validation compound set, pilot screen (AID 2706;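 active = superoxide response below 65% of plate, a cut near 3 SD across the whole screen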;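 also: yeast exposed to compound for one week at 30 degrees C before staining; 100% = mean of all compound wells on the same plate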); settings: S. cerevisiae aging, superoxide DHE fluorescence; at 10 µM; stronger effect = lower value
# [9] = biological target: Beta-adrenergic receptor kinase 1 (Homo sapiens) (UniProt P25098); assay: GRK2 binders displacing RNA aptamer, biochemical, validation, human GRK2, bead flow cytometry (AID 488806;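 active = aptamer binding inhibition above 30%, about 3 SD of noise from non-fluorescent compounds; inactive = inhibition at or below 30%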); settings: bead-bound GRK2, FAM-aptamer displacement, at 10 µM, stronger effect = higher value
# Beta-adrenergic receptor kinase 1 (Homo sapiens), sequence (P25098 whole entry, looked up): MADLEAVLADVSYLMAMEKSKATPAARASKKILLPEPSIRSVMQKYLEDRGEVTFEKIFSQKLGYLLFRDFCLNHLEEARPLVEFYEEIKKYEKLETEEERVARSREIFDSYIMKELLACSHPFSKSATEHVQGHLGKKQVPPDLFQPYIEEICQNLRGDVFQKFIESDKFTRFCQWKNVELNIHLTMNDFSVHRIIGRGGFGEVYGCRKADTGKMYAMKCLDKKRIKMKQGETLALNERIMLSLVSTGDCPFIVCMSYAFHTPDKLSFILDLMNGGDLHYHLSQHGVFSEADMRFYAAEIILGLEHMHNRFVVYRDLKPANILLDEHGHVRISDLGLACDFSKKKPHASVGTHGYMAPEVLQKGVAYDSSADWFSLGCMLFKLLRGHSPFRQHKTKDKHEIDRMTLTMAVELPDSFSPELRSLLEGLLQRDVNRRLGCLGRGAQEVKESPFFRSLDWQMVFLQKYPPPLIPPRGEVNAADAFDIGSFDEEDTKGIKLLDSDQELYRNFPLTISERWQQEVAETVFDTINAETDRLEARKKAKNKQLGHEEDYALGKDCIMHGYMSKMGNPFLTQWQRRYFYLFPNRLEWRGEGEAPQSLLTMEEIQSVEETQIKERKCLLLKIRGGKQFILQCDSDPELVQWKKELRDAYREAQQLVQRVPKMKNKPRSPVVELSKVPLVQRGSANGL
# [10] = biological target: Beta-2 adrenergic receptor (Homo sapiens) (UniProt P07550); assay: agonist-induced loss of surface beta2AR – cell-based, FAP fluorogen, flow cytometry, validation set, pilot screen (AID 504459;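 active = percent response above 42, roughly 3 SD of non-fluorescent test compounds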;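 also: agonist-driven loss of surface beta2AR via internalization measured by FAP dye flow cytometry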); settings: Am2.2-beta2AR cells, at 10 µM, stronger effect = higher value
# Beta-2 adrenergic receptor (Homo sapiens), sequence (P07550 whole entry, looked up): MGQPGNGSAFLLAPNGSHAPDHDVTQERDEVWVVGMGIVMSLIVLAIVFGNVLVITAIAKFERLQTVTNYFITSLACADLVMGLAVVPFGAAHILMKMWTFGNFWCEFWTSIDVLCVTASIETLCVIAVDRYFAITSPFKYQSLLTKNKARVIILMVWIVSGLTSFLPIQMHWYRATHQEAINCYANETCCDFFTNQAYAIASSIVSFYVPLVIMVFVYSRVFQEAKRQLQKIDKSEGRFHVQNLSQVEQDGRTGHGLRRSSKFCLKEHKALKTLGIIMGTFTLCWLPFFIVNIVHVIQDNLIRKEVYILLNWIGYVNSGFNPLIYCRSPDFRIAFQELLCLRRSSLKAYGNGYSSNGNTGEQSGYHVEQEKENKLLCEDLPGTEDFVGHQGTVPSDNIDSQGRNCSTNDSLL
# [11] = biological target: AP-2 complex subunit beta (Homo sapiens) (UniProt P63010); assay: beta-arrestin/AP2 interaction blockers – biochemical, validation set, GST-AP2 beads, flow cytometry, pilot screen (AID 504541;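 active = inhibition above 54%, about 3 SD of non-fluorescent compounds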;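 also: AP2 carries R879A mutation and is captured from E. coli lysate; bead-bound FITC arrestin peptide fluorescence measuring arrestin peptide binding to AP2; 0% = DMSO wells and 100% = excess unlabeled arrestin peptide control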); settings: FITC arrestin peptide, at 10 µM, stronger effect = higher value, AP2 beta2 appendage fragment, R879A mutant
# AP-2 complex subunit beta (Homo sapiens), sequence (P63010 whole entry, looked up, the tested form may be a part, one chain of several): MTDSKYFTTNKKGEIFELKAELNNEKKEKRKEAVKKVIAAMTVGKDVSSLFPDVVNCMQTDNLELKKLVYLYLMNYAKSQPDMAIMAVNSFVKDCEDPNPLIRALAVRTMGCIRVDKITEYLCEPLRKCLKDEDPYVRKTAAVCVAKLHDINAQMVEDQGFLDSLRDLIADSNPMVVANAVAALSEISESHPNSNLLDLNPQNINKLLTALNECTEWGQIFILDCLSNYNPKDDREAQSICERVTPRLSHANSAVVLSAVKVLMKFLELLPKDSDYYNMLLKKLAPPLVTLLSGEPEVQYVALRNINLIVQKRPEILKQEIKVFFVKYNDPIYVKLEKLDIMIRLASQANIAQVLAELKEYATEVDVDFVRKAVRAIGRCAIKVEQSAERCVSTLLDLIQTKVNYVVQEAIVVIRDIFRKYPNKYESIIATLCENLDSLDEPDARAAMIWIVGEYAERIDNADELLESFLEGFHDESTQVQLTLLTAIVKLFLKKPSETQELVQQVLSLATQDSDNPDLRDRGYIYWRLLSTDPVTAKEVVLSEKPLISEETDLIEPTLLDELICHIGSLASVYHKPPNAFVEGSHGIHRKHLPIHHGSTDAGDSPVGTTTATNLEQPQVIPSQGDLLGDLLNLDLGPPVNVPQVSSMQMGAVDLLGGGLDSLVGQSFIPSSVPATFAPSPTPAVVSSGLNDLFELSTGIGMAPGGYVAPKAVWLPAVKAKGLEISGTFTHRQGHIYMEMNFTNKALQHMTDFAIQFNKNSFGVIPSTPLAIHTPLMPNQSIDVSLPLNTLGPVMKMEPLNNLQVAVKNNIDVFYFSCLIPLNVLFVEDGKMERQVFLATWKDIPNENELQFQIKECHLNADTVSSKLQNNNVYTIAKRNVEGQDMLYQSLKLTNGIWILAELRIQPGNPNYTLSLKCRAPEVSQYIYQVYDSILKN
# [12] = cytosolic pH regulators acting via V-ATPase – S. cerevisiae, pHLuorin, HTS validation (AID 504600; in the data active = response above about 15%;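 also: plate controls were DMSO for no effect and reference compound for full effect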); settings: V-ATPase proton transport, at 10 µM, stronger effect = higher value
# [13] = test system: anti-desmoglein-3 scFv antibody binding to human DSG3; assay: blockers of pathogenic pemphigus antibody–desmoglein-3 binding – biochemical, validation compound set, bead-based, flow cytometry, pilot screen (AID 588368;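 active = binding below the plate cutoff, the plate median minus 3 SD, with a reading above zero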;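 also: signal is the median channel fluorescence of bead-bound GFP antibody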); settings: Protein G beads, DSG3-Fc, scFv-GFP binding, at 10 µM, stronger effect = lower value
# [14] = Nile Red efflux blockade in pump-expressing yeast – validation compound set, multiplex, phenotypic, pilot screen (AID 588506;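 active = efflux inhibition above 0.42, the validation set average plus 4 SD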;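 also: Nile Red retained in cells so higher fluorescence means more efflux inhibition; 0 = negative control wells and 1 = enniatin B 25 µM full block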); settings: S. cerevisiae pump-expressing triplex, Nile Red efflux flow cytometry; at 10 µM; stronger effect = higher value; the pumps come from Candida albicans
# [15] = biological target: ATP-binding cassette sub-family B member 6 (Homo sapiens) (UniProt Q9NP58); assay: blockers of ABCB6-driven porphyrin uptake – K562-ABCB6 cells, flow cytometry, validation set, pilot screen (AID 588550;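 active = inhibition above the screen-wide mean plus 3 SD, about 51%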;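 also: 0% = DMSO wells and 100% = benzethonium chloride 70 µM positive control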); settings: K562-ABCB6 porphyrin accumulation, 1 h, at 10 µM, stronger effect = higher value
# ATP-binding cassette sub-family B member 6 (Homo sapiens), sequence (Q9NP58 whole entry, looked up): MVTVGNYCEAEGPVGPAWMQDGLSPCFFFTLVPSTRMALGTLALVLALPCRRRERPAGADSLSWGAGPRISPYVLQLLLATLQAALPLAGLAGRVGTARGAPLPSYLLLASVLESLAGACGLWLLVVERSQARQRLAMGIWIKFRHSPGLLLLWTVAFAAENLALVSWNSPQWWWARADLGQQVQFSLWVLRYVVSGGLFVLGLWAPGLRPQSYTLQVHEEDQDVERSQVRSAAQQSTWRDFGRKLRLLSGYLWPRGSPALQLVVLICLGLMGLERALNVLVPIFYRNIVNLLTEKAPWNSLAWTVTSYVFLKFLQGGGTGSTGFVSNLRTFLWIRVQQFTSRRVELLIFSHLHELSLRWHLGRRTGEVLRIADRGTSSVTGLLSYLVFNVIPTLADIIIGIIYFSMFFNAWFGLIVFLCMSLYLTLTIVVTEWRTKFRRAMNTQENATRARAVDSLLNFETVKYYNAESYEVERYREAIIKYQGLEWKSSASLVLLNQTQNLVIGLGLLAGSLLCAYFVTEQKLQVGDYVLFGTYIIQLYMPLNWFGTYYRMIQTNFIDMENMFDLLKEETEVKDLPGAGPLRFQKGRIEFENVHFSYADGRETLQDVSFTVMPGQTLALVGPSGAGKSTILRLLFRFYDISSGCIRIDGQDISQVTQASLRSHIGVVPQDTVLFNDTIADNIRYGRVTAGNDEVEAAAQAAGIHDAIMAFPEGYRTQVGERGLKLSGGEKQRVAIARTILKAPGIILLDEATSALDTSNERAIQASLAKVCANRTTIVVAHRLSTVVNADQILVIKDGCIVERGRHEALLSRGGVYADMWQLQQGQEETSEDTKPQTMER
# [16] = AML differentiation inducers, ER-HoxA9 marrow cells – cell-based, GFP/MAC1 double positive, flow cytometry, validation set, primary screen (AID 588685); settings: stronger effect = higher value, normalized: vehicle 0, fulvestrant 100;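 also: compound exposure lasts four days before antibody staining and flow analysis; 0% = DMSO wells and 100% = 5 µM fulvestrant positive control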
SMILES,percent of DMSO control GFP [1],GFP response vs DMSO [2],percent response of DMSO control [3],GFP response vs DMSO [4],"GFP response, % of DMSO [5]",double positive events [6],vesicle binding response [6],inhibition [7],superoxide response (% of plate) [8],aptamer binding inhibition [9],response [10],inhibition [11],response [12],binding (% of control) [13],efflux inhibition (fraction of control) [14],inhibition [15],differentiation response [16]
COc1ccccc1OS(=O)(=O)c1ccc(NC(C)=O)cc1,87.1% (inactive),123% (inactive),101% (inactive),82.5% (inactive),103% (inactive),57.8%,65.7% (inactive),10.3% (inactive),97% (inactive),2% (inactive),-16.4% (inactive),-11.8% (inactive),-0.65% (inactive),101% (inactive),-0.35 (inactive),4% (inactive),-4.09% (inactive)
CC1=C/C(=N\N=C2\NC(=O)C(CC(=O)Nc3ccccc3F)S2)CC(C)(C)C1 (stereo not drawn),94.2% (inactive),125% (inactive),86% (inactive),83.1% (inactive),95.2% (inactive),58%,104% (inactive),12.3% (inactive),96.1% (inactive),8% (inactive),-1.66% (inactive),-7.65% (inactive),1.96% (inactive),102% (inactive),-0.2 (inactive),11% (inactive),4.09% (inactive)
Cc1ccc2c(c1C)NC(C(=O)O)C1CC=CC21 (stereo not drawn),102% (inactive),97.4% (inactive),105% (inactive),73.5% (inactive),88.5% (inactive),60.4%,121% (inactive),-70% (inactive),101% (inactive),34% (active),62.2% (active),11% (inactive),2.2% (inactive),96.8% (inactive),0.15 (inactive),-4% (inactive),-4% (inactive)
CCCCCC#CCC#CCC#CCC#CCCCC(=O)O,106% (inactive),108% (inactive),103% (inactive),106% (inactive),116% (inactive),62.5%,208% (inactive),-3.67% (inactive),123% (inactive),62% (active),-11.7% (inactive),26.9% (inactive),4.4% (inactive),90.5% (inactive),0.04 (inactive),2% (inactive),-10.9% (inactive)
CCNC(=S)N1CCN(CCN2C(=O)c3cccc4cccc(c34)C2=O)CC1,103% (inactive),97.7% (inactive),106% (inactive),95.9% (inactive),107% (inactive),63.5%,143% (inactive),-26.6% (inactive),96.9% (inactive),0% (inactive),-20.5% (inactive),-15.4% (inactive),1.54% (inactive),104% (inactive),-0.195 (inactive),-13% (inactive),-8.96% (inactive)
C[N+](C)(C)CCCCCCCCCC[N+](C)(C)C,94.4% (inactive),129% (inactive),103% (inactive),77% (inactive),87% (inactive),70%,208% (inactive),3.55% (inactive),100% (inactive),5% (inactive),-10.3% (inactive),-6.99% (inactive),0.2% (inactive),101% (inactive),-0.56 (inactive),12% (inactive),1.64% (inactive)
CC(=O)c1cccc(NC(=O)N[C@@H](CC(C)C)C(=O)O)c1,104% (inactive),101% (inactive),104% (inactive),96.6% (inactive),104% (inactive),57.9%,230% (inactive),-9.79% (inactive),109% (inactive),-2% (inactive),-0.44% (inactive),17.6% (inactive),-2.05% (inactive),99.2% (inactive),0.18 (inactive),6% (inactive),9.04% (inactive)
COc1ccc2[nH]cc(C3N4CC5(C)CN3CC(C)(C4)C5=O)c2c1 (stereo not drawn),103% (inactive),103% (inactive),107% (inactive),103% (inactive),107% (inactive),59.2%,138% (inactive),9.63% (inactive),105% (inactive),-2% (inactive),-5.37% (inactive),10.8% (inactive),1.5% (inactive),101% (inactive),-0.08 (inactive),2% (inactive),-11.9% (inactive)
O=C(O)CCn1cnc2ccccc2c1=O,97.8% (inactive),113% (inactive),93.9% (inactive),111% (inactive),97.4% (inactive),58.8%,172% (inactive),9.13% (inactive),101% (inactive),4% (inactive),-1.18% (inactive),-3.21% (inactive),5.74% (inactive),101% (inactive),-0.28 (inactive),7% (inactive),-8.8% (inactive)
